# Bioassay records deposited in PubChem BioAssay by National Center for Advancing Translational Sciences (NCATS).
# Rows were chosen to be rich in hits. Some 4.8% of all compounds tested hit in one or more screens of this group.
# USP1 inh – Inhibitors of USP1/UAF1: Primary Screen. Potency, µM (top dose mostly 57.1 µM), inactives show at the highest dose activity change, negative = inhibition, usual class: inhibitors. Ubiquitin carboxyl-terminal hydrolase 1 (Homo sapiens), O94782. hit rate 0.23% among 390,000. recombinant USP1/UAF1, Ub-Rhodamine cleavage fluorescence; note: potency is the fitted concentration of half-maximal effect; % is set by controls: 0 for no effect and ±100 for the full control effect; nearly all actives have a fitted effect of over 60% in size
# Target sequence (O94782 whole entry, looked up): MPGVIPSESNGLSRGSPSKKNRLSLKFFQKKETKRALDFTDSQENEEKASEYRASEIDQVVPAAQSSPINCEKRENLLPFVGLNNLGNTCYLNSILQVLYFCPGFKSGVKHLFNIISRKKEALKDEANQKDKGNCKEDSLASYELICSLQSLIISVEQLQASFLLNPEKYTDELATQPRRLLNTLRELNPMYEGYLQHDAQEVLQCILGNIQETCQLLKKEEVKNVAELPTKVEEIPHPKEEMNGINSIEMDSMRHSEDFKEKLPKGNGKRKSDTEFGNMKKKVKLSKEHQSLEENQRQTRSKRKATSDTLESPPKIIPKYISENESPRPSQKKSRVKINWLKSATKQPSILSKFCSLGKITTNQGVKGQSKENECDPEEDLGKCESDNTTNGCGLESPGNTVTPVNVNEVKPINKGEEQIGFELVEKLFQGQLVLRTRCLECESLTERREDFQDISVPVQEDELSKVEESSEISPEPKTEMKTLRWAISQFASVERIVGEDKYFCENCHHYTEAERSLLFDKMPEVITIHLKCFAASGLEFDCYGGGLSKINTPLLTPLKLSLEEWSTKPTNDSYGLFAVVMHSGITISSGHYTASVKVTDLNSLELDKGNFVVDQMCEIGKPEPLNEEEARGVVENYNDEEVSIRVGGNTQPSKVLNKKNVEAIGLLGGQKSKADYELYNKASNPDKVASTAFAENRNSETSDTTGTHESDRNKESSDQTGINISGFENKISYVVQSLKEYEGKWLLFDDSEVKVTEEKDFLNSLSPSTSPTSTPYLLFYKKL
#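 Step one: compound is pinned into 1nM USP1/UAF1 in HEPES pH 7.8 buffer with TCEP. Step two: 15 min room-temperature incubation. Step three: Ub-Rho (150nM final) starts cleavage, tracked by fluorescence over six one-minute reads.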
# USP2a inh – qHTS Assay for Inhibitors of Ubiquitin-specific Protease USP2a Using CHOP2 as the Reporter. USP2 core, Ub-CHOP2 coupled fluorogenic reporter, 485/531. Potency, µM (top dose mostly 38.3 µM), for the others: top-dose activity change, negative = inhibition, hits mostly inhibitors. hit rate 0.01% among 330,000. AID 463254, 2010;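 note: potency is the fitted concentration of half-maximal effect; plate controls were DMSO wells for no effect and full inhibition by NEM control for full effect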
#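 Deubiquitinase activity read as fluorescence (485/531 nm) after Ub-CHOP2 cleavage activates the enterokinase reporter on its substrate; USP2 core 10nM, Ub-CHOP2 and substrate 25nM each, 30min compound preincubation then 60min RT; data normalized to NEM, curves fitted.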
# ATXN viability – Viability Counterscreen for Primary qHTS for Inhibitors of ATXN expression; S2 cells (HEK-293 line with an ATXN2-luciferase reporter) viability, CellTiter-Fluor protease fluorescence, 24 h; Potency, µM (top dose mostly 56.7 µM), hits mostly cytotoxic; hit rate 0.49% among 400,000; AID 651635, 2014; note: potency is the fitted concentration of half-maximal effect; nearly all actives have a fitted effect of over 40% in size
# ATXN2 expr inh – Primary qHTS for Inhibitors of ATXN expression | HEK-293 ATXN2-luciferase reporter, luminescence, 24 h | Potency, µM (series often up to 57 µM), for the others: at the top dose activity change, negative = inhibition, usual class: inhibitors | hit rate 0.72% among 360,000 | AID 1745845, 2022; note: potency is the fitted concentration of half-maximal effect; % is set by controls: 0 for no effect and ±100 for the full control effect; nearly all actives have a fitted effect of over 55% in size
#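 ATXN2-luciferase reporter cells (luciferase flanked by upstream and downstream ATXN2 gene portions) were treated 24 h at 37 °C with compounds at up to 57 uM. SteadyGlo luminescence gave expression; GF-AFC fluorescence gave viability.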
# IL1B secr inh – qHTS for Inhibitors of Inflammasome Signaling: IL-1-beta AlphaLISA Primary Screen; activity change, % at 57.5 µM; hit rate 4.7% among 360,000; THP-1 LPS/ATP IL-1B secretion, AlphaLISA, 16 h; stronger effect = lower value; AID 743279, 2014; in the data active = activity change below about -50%; inconclusive = mostly about -30% to -49%; note: % is set by controls: 0 for no effect and ±100 for the full control effect
#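 Secreted IL-1B measured by AlphaLISA bead assay after 16 h compound exposure of THP-1 cells; compounds (final up to 57.5 uM) added 1 h before LPS (250 ng/mL) and ATP (1.25 mM) stimulation; lower signal means less secretion.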
# The depositor's hits bear a star; i = inactive; ? = inconclusive; / = no result shown; [ ] = another dose, or the depositor's remark. Unless noted, calls come from the whole dose curve; as a rule, active = well fitted curve in the direction sought with a large enough effect; inconclusive = small, poorly fitted or top-dose-only effect, or another doubt; inactive = no such curve, though single readings can be large; an effect the other way counts as inactive or inconclusive.
SMILES,USP1 inh,USP2a inh,ATXN viability,ATXN2 expr inh,IL1B secr inh
CC(=O)Oc1ccc(C23c4ccccc4C2(OC(C)=O)c2cc(OC(C)=O)ccc23)cc1 (centres undefined),-20.6%,/,?,?,-92.6*
S=C(Nc1ccc(Br)cc1)NC1CCCC1,-6.8%,0.3%,i,5.7%,-62.0*
CCCCn1c(SCC(N)=O)nc2sc3c(c2c1=O)CCC3,-15.8%,-0.4%,i,19.9%,?
Cc1cc(C(=O)COC(=O)C(C)NC(N)=O)c(C)n1Cc1ccco1 (centres undefined),2.1%,-0.6%,i,27.7%,-102.9*
O=C(/C=C/c1cccs1)NC(=S)NNC(=O)c1ccccc1O,-15.6%,0.4%,?,?,112.3
NC(=NCCc1c[nH]c2ccccc12)NS(=O)(=O)c1ccc(F)cc1,-0.8%,6.2%,i,-5.4%,-24.3
O=C(/C=C/c1ccc(Cl)cc1)NC1CC2CCC1C2 (centres undefined),4.6%,2.7%,i,4.0%[11.3 µM],-99.0*
C#CCOCCOCCOCCNc1nc(N2CCN(C(=O)CCCCCCCCCCNC(=O)Cn3cc(C[C@@H](C)O)nn3)CC2)nc(N2CCN(C(=O)CCCCCCCCCCNC(=O)[C@H](CCCCN)n3cc(C[C@@H](C)CC)nn3)CC2)n1,-28.4%,-24.6%,20µM*,25.1µM*,-76.9*
CSc1ccc(/C=C/C(=O)c2ccc(NC(=O)C(C)C)cc2)cc1,?,-2.6%,i,-13.2%,?
CCOc1ccc(CSC(=N)N)cc1,-14.7%,0.4%,i,-11.5%,22.3
CCCCCOc1ccc(/C(C)=N/NC2=NCCN2)cc1,-15.5%,0.6%,i,?,-65.6*
COc1ccc2ccccc2c1CN1CCc2nnc(C(NS(C)(=O)=O)C(C)C)n2CC1 (centres undefined),/,/,i,/,/
Cc1c(OCC(=O)NC2CC(C)(C)NC(C)(C)C2)ccc2c3c(c(=O)oc12)CCC3,-9.5%,3.4%,i,-18.0%,-53.6*
CC1Cc2ccccc2N1C(=O)CN1CCC(n2nnc3cc(C(F)(F)F)ccc32)CC1 (centres undefined),-14.0%,-0.6%,?,-21.9%,-57.8*
CCOC(=O)C1CCN(c2cc3c(cc2NC(=O)c2cc(OC)ccc2Br)n(C)c(=O)n3C)CC1,-18.0%,-0.8%,i,8.6%,0.0
COc1cc(C(CCN2CCCC(C)C2)c2c(OC)cc(OC)c3c2OC(=O)CC3c2ccc(N(C)C)cc2)cc(OC)c1OC (centres undefined),1.4%,9.0%,?,-6.9%,-110.6*
COc1cc(C(C)=O)ccc1OCC(=O)Nc1ccc(S(=O)(=O)N2CCCCC2)cc1,-24.6%,/,?,/,-4.8
COc1ccc(C(=O)Nc2ccc(S(=O)(=O)N3CCCCC3C)cc2)c(OC)c1OC (centres undefined),-15.2%,-14.9%,i,0.0%,-59.5*
Cc1ccc(NC(=O)COc2ccccc2C(N)=O)cc1S(=O)(=O)N1CCCCCC1,-18.9%,-10.2%,15µM*,?,-55.0*
COc1cc(CNC2CCCC2)c(Br)cc1OC1CCCC1,-2.1%,2.2%,i,-22.4%,?
CS(=O)(=O)N(CCC#N)Cc1ccc(/C=C2\C(=O)Nc3ccccc32)o1,-5.2%,-0.1%,i,3.0%,-78.4*
COc1ccccc1C(O)c1ncc(-c2cccc3ccccc23)[nH]1 (centres undefined),/,/,i,-13.1%,-17.7
Cc1ccn(CCC(=O)N2CCOc3ccc(C(O)C4CCCCC4)cc3C2)n1 (centres undefined),/,/,i,/,/
CCC(C)NC(=O)c1c(N)n(/N=C/c2cccnc2)c2nc3ccccc3nc12 (centres undefined),-15.9%,2.4%,i,-15.8%,-59.0*
Cc1ccc(CCNC(=O)c2cc3c(=O)oc4ccccc4c3s2)cc1,-14.9%,/,i,8.7%,/
CN1CCn2cnc(C(=O)Nc3ccc(CNC(=O)OC(C)(C)C)cc3)c2C1=O,2.5%,/,i,-3.8%,-9.9
